Source: PubChem (Broad Institute)
These entries were drawn from the full list.
aSyn 5UTR act – Activators working through SNCA 5'UTR binding (MLPCN); alpha-synuclein 5'UTR reporter, activators screen; activity score, % (tested at 7.5 µM), hits read low; hit rate 7.1% among 300,000; AID 1814; in the data active means activity score below about -60%
Starred values were filed as active, the others as inactive.

SMILES	aSyn 5UTR act
COc1ccc(-c2nn(-c3ccccc3)cc2/C=N/N2C(=O)CSC2=S)cc1	-83*
CSc1nsc(SCC(=O)Nc2ccccc2F)n1	-63*
COc1ccccc1C(=O)Nc1nc2ccccc2s1	109
N#Cc1c(NC(=S)NC(=O)c2ccccc2)sc2c1CCCC2	-96*
CSc1ccc(N=Nc2c(C)[nH]n(C)c2=O)cc1	-62*
O=C(NC1CCCCCC1)C(=S)NC1CCCCC1	-98*
Cc1cc(C)cc(NC(=S)Nc2ccccn2)c1	-105*
NNC(=O)COc1ccccc1[N+](=O)[O-]	-87*
COc1ccc(-c2cn3ccccc3n2)cc1[N+](=O)[O-]	-162*
COC(=O)c1ccc(N=Cc2c(-c3ccccc3)[nH][nH]c2=O)cc1	-216*
O=C(Nc1nc2ccsc2c(=O)s1)c1ccc(F)cc1Cl	-117*
COc1cc(OC)cc(C(=O)NCC(=O)OCc2nc3ccccc3s2)c1	-184*
O=C(NCC1CC1)c1ccc2c3n(nc2c1)-c1ccc(Cl)cc1CO3	-166*
Cc1nc2sc(-c3ccccc3)cc2c(=O)n1/N=C/N(C)C	-156*
CCCOc1ccc(C2=NNC(=O)CC2)cc1	77
NNc1nc(-c2ccccc2)cs1	-92*
CC(=O)Nc1cc(NC(C)=O)c(N=Nc2ccccc2)cc1C	-89*
COCCn1c(C)cc(/C=C2/NC(=O)N(c3cccc(Cl)c3)C2=O)c1C	-133*
CCc1cc2cc(C(=O)Nc3ccccc3F)sc2s1	-134*
Cc1cc(N2CCN(c3nc(-c4ccc([N+](=O)[O-])cc4)cs3)CC2)c2ccccc2n1	66
Cc1ccc2nc(/C(C#N)=C\c3ccc(N4CCOCC4)o3)[nH]c2c1	-231*
CSc1nncc(/C(C)=N\Nc2ccccc2C)n1	-81*
CCc1ccc(C(=O)Nc2cc3c(cc2Cl)OCCCO3)cc1	-172*
Cc1ccc(-c2csc(=S)[nH]2)cc1	-113*
CC1(C)CC(=O)c2sc(NS(=O)(=O)Cc3ccccc3)nc2C1	-63*
SMILES	aSyn 5UTR act
COCCNC(=O)C(=O)Nc1ccc(Br)cc1	-103*
O=C(Nc1ccccc1)O[C@@H]1C[C@H]2CCC(=O)N3CC[C@@H](C1)[C@@H]23	-136*
CC(=O)c1cccc(OCc2cc(C(=O)N3C[C@@H](C)O[C@@H](C)C3)no2)c1	-75*
O/N=C/c1cn(-c2ccccc2)nc1-c1ccc2c(c1)OCCO2	-72*
CCC(=O)N1CCc2cc(-c3csc(NC(=O)c4ccco4)n3)ccc21	-77*
COc1ccc(C)cc1N(C(=O)COc1ccccc1)c1nc2ccccc2s1	-92*
O=C(Nc1ccc(F)cc1)Nc1csc2ccccc12	-87*
O=C(NCCc1ccccc1)c1cccc(Br)c1	-131*
CC1=CC2=NC(=O)/C(=C\c3cccn3CCOc3ccc(C)c(C)c3)C(=N)N2O1	-95*
O=C(NCC1CCCO1)Nc1ccc(Cl)cc1 (stereo not drawn)	-73*
CCN(CC)c1ccc(NC(=S)NCC2CCCO2)cc1 (stereo not drawn)	-83*
COc1cc(NC(=O)COc2ccccc2C)ccc1NC(=O)c1ccco1	-68*
CCOC(=O)/C(C#N)=C/c1ccc(-c2ccsc2C(=O)OC)o1	-117*
Cc1nc(NC(=O)c2ccccc2)sc1-c1csc(Nc2cccc(F)c2)n1	-81*
COc1ccc(/C(N)=N/OC(=O)CC2CCCCC2)cc1	-111*
COc1ccc2nc3cccc(OC)c3nc2c1	-105*
CC(/C=N/NC(=O)Cc1cccs1)=C\c1ccco1	-98*
Nc1cc2c(cc1O)CCCC2	-91*
Cc1ccc(-n2nc3c(N4CCC(C(=O)NCCc5cccs5)CC4)nnc(C)c3c2C)cc1	90
O=C(NC(=S)Nc1ccccc1[N+](=O)[O-])c1ccccc1	-136*
CC(=O)N1CCN(c2ccc(Nc3ncnc4c3oc3ccccc34)cc2)CC1	-81*
CCOc1ccc(N(CC(=O)Nc2cccc(C)c2)S(C)(=O)=O)cc1	-86*
O=C(Nc1ccc(Cl)c(Cl)c1)C1=Cc2ccccc2OC1	-202*
N#C/C(=C\c1ccc(OCc2ccccc2)cc1)C(N)=O	-92*
CC(C)NCC(O)Cn1c2c(c3ccccc31)CCc1c-2cnn1-c1ccccc1 (stereo not drawn)	108
SMILES	aSyn 5UTR act
Cc1cc(NC(=O)c2cncc(Br)c2)ccc1NC(=O)c1cc2ccccc2o1	78
O=C(N/N=C/c1ccc([N+](=O)[O-])cc1)c1cccs1	-118*
O=C(NCc1ccco1)Nc1ccc2nsnc2c1	-76*
Cc1cc(C)cc(NC(=O)Nc2ccc(-n3ccc(C(F)(F)F)n3)cc2)c1	-77*
Cc1ccc2nsnc2c1NC(=S)NC(=O)c1ccco1	-94*
CCOC(=O)C(=CNc1ccc(C(F)(F)F)cc1Cl)C(=O)OCC	-97*
Cc1ccc(/C(N)=N/OC(=O)Cc2cccs2)cc1	-169*
Cc1ccc(-n2nc(C)c3c2OC(N)=C(C#N)C3c2cccs2)cc1 (stereo not drawn)	-91*
CN(C)CCCNS(=O)(=O)c1ccc(N2CCC(c3ccc(Cl)cc3)=N2)cc1	-139*
Cc1cccnc1NC(=O)Nc1ccc(Cl)cc1	-84*
c1ccc(CSc2nnc(-c3cccnc3)o2)cc1	-123*
Cc1nnc(SCc2ccc3c(c2)OCO3)s1	-72*
O=C1c2ccccc2NC(c2ccccn2)N1c1ccc(Cl)cc1 (stereo not drawn)	-138*
O=C(Nc1ccc2c(c1)oc1ccccc12)c1ccc(Br)o1	-210*
CCOc1ccc(C(=O)N2CCn3c2nc2ccccc23)cc1	-69*
C/C(=N\N=c1/sc2ccccc2n1C)c1ccccn1	-122*
N#C/C(=C/c1ccc(N2CCCC2)c([N+](=O)[O-])c1)c1nc2ccccc2[nH]1	-78*
COc1ccccc1N1CCN(/N=C/c2ccc(Cl)c([N+](=O)[O-])c2)CC1	-128*
O=C(Nc1ccc(F)cc1)c1ccccc1F	-135*
Cc1cc(C(=O)Nc2ccc3c(c2)CCC3)ccc1[N+](=O)[O-]	-187*
COc1ccc2occ(C(=O)c3cccs3)c2c1	-242*
c1ccc2oc(-c3csc(NCC4CCCO4)n3)cc2c1 (stereo not drawn)	-110*
O=C(CCl)Nc1ccccc1C(=O)Nc1ccc2c(c1)OCO2	-87*
O=C(Nc1cccc(C(F)(F)F)c1)Nc1ccc(N2CCCC2)c(S(=O)(=O)Nc2ccccc2Cl)c1	93
Cc1cc(-c2nc3ncccc3o2)ccc1NC(=S)NC(=O)c1ccco1	-67*
SMILES	aSyn 5UTR act
Cc1ccc(C(=O)NCC(=O)N2CCCC(C(F)(F)F)C2)s1 (stereo not drawn)	-62*
Cc1ccc(C(=O)/C=C/c2c[nH]c3ccccc23)cc1	-237*
Nc1ccc2oc3ccc(N)cc3c(=O)c2c1	-103*
CN(C(=O)c1cccnc1)c1nc(-c2ccccc2)cs1	-128*
O=C(COc1ccccc1Br)NCc1ccccn1	-71*
Cc1ccc(NC(=O)Cc2nc(CSc3nnc(-c4ccc5c(c4)OCO5)o3)cs2)cc1	-77*
COc1ccccc1C(=O)Nc1cc2ccccc2oc1=O	-172*
CCCc1cc(C(=O)Nc2ccc(C)cc2)no1	-104*
O=C(N/N=C/c1ccsc1)c1ccc2ccccc2n1	-97*
CSc1ccc(C2N=C(c3ccccc3)NO2)cc1 (stereo not drawn)	-128*
CCN(CC)c1ccc(/C=N/NC(=O)c2nnn(-c3nonc3N)c2C(C)C)c(O)c1	92
